Data: PubChem BioAssay (NCI)
About 79,000 compounds went through this panel and 15% of them were active in at least one assay; those are over-represented in the sample as a whole. Active and inactive are the calls of the source. Rule as the data show it: active = growth inhibition above about 70%; inactive = the rest.

How the values were obtained:
[1] = NCI Yeast Anticancer Drug Screen. Data for the rad50 strain (AID 155);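 also: 0% = growth of vehicle-only cultures of the same strain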; conditions: S. cerevisiae rad50 strain growth inhibition, active compounds read high
Summary of the method: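 Compounds were tested on a yeast strain with an engineered DNA damage repair alteration; the reported value is growth inhibition normalised to vehicle treatment.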

[2] = NCI Yeast Anticancer Drug Screen. Data for the mec2-1 strain (AID 157); conditions: S. cerevisiae mec2-1 strain, active compounds read high
Summary of the method: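 Compounds were applied to mec2-1 yeast cells. Their growth was then compared with that of vehicle-treated cultures to give growth inhibition.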

[3] = NCI Yeast Anticancer Drug Screen. Data for the cln2 rad14 strain (AID 165);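 also: 0% = growth equal to vehicle treated cultures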; conditions: S. cerevisiae cln2 rad14 strain, active compounds read high
Summary of the method: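 Strain: cln2 rad14 yeast, altered in cell cycle control and DNA damage repair. Read-out: growth inhibition vs vehicle.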

[4] = NCI Yeast Anticancer Drug Screen. Data for the bub3 strain (AID 167); conditions: S. cerevisiae bub3 mutant strain, active compounds read high
Summary of the method: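 Growth of a checkpoint-deficient yeast mutant is measured after compound exposure. Values represent inhibition relative to vehicle.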

[5] = NCI Yeast Anticancer Drug Screen. Data for the sgs1 mgt1 strain (AID 161);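 also: 0% = growth of cultures given vehicle only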; conditions: S. cerevisiae sgs1 mgt1 strain, active compounds read high
Summary of the method: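 Growth of a repair-deficient yeast mutant was monitored after compound treatment and expressed as inhibition relative to vehicle-treated cultures.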

[6] = NCI Yeast Anticancer Drug Screen. Data for the mlh1 rad18 strain (AID 175); conditions: S. cerevisiae mlh1 rad18 strain growth inhibition, active compounds read high
Summary of the method: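 A repair-deficient yeast strain is exposed to test compound, and growth is scored relative to vehicle-treated controls.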

[7] = at 5.0 µM (retest, dose inferred, filed as 0.5)
[8] = at 50.0 µM (retest, dose inferred, filed as 5.0)

Measured: growth inhibition

FC(F)(F)C(C1=NC(C(F)(F)F)(C(F)(F)F)N=C(N2CCOCC2)O1)C(F)(F)F
active: [2]; at 50.0 µM 71.8% | [4]; [8] 80%
inactive: [1]; [7] 24% | [1]; [8] 33% | [1]; at 50.0 µM 24.8% | [2]; [7] 16% | [2]; [8] 28% | [3]; [7] 26% | [3]; [8] 45% | [3]; at 50.0 µM 60.4% | [4]; [7] 36% | [4]; at 50.0 µM 13.6%

CC(=O)C(=Cc1ccc(C=C(C(C)=O)C(C)=O)cc1)C(C)=O
active: [6]; [8] 91% | [6]; at 50.0 µM 94.7%
inactive: [1]; [7] -1% | [1]; [8] 30% | [1]; at 50.0 µM 45% | [2]; [7] 5% | [2]; [8] 40% | [2]; at 50.0 µM 58.5% | [5]; [7] 11% | [5]; [8] 61% | [5]; at 50.0 µM 58.5% | [4]; [7] -5% | [4]; [8] 30% | [4]; at 50.0 µM 4.7% | [6]; [7] 22%

O=c1c(NO)c([N+](=O)[O-])cnn1-c1ccccc1
inactive: [1]; [7] 25% | [1]; [8] 51% | [1]; at 50.0 µM 14.5% | [2]; [7] 8% | [2]; [8] 18% | [2]; at 50.0 µM 2.4% | [5]; [7] -7% | [5]; [8] -2% | [5]; at 50.0 µM 29.4% | [3]; [7] 13% | [3]; [8] 31% | [3]; at 50.0 µM 34.4% | [6]; [7] -23% | [6]; [8] -5% | [6]; at 50.0 µM -0.5%

CCOC(=O)N1CCN(c2cc(C)nc3cc(OC)ccc23)CC1
inactive: [1]; [7] 4% | [1]; [8] -4% | [1]; at 50.0 µM 21.1% | [2]; [7] -1% | [2]; [8] 1% | [2]; at 50.0 µM 5.9% | [5]; [7] 0% | [5]; [8] -5% | [5]; at 50.0 µM 17.6% | [3]; [7] -1% | [3]; [8] -5% | [4]; [7] 3% | [4]; [8] 1% | [4]; at 50.0 µM 59.5% | [6]; [7] 0% | [6]; [8] -7% | [6]; at 50.0 µM 38.9%

O=C(Cn1cnc2ccc([N+](=O)[O-])cc21)N1CCN(c2ccccc2)CC1
inactive: [1]; [7] -2% | [1]; [8] -7% | [1]; at 50.0 µM 10.3% | [2]; [7] 4% | [2]; [8] 8% | [2]; at 50.0 µM 19.6% | [5]; [7] -25% | [5]; [8] 2% | [5]; at 50.0 µM 12.1% | [3]; [7] 7% | [3]; [8] -5% | [3]; at 50.0 µM -53.6% | [6]; [7] -9% | [6]; [8] -22% | [6]; at 50.0 µM 0.6%

O=C(CNC(=O)OCc1ccccc1)Oc1ccc([N+](=O)[O-])cc1
active: [6]; at 50.0 µM 73.7%
inactive: [1]; [7] -9% | [1]; [8] -1% | [1]; at 50.0 µM 22.1% | [2]; [7] -1% | [2]; [8] 38% | [2]; at 50.0 µM 58.4% | [5]; [7] 3% | [5]; [8] 7% | [5]; at 50.0 µM 48.6% | [3]; [7] -42% | [3]; [8] -56% | [3]; at 50.0 µM -60.2% | [6]; [7] 12% | [6]; [8] 36%

O=C(CNC(=O)C(CSCc1ccccc1)NC(=O)OCc1ccccc1)Oc1c(Cl)c(Cl)c(Cl)c(Cl)c1Cl (stereo not given)
inactive: [1]; [7] 10% | [1]; [8] 34% | [1]; at 50.0 µM 46.9% | [2]; [7] 8% | [2]; [8] 30% | [2]; at 50.0 µM 61.9% | [5]; [7] 2% | [5]; [8] 30% | [5]; at 50.0 µM 68.8% | [3]; [7] 3% | [3]; [8] 20% | [3]; at 50.0 µM 25.6% | [4]; [7] -4% | [4]; [8] 13% | [4]; at 50.0 µM 15.9% | [6]; [7] 9% | [6]; [8] 51% | [6]; at 50.0 µM 66.4%

CCC[CH2][Ge]([CH2]CCC)([CH2]CCC)[O]C(C)=O
active: [3]; at 50.0 µM 70.8%
inactive: [1]; [7] 2% | [1]; [8] 9% | [1]; at 50.0 µM 54.1% | [2]; [7] 0% | [2]; [8] 19% | [2]; at 50.0 µM 27.3% | [3]; [7] 1% | [3]; [8] -1% | [4]; [7] -2% | [4]; [8] 6% | [4]; at 50.0 µM 19.2% | [6]; [7] 2% | [6]; [8] 11% | [6]; at 50.0 µM 52.8%

CC(C)(C)c1cc(C(O)(C(F)(F)F)C(F)(F)F)c(S)c(C(O)(C(F)(F)F)C(F)(F)F)c1
inactive: [1]; [7] 8% | [2]; [7] -6% | [5]; [7] 9% | [3]; [7] 16% | [4]; [7] 7% | [6]; [7] 4%
active: [1]; [8] 98% | [1]; at 50.0 µM 98.8% | [2]; [8] 99% | [2]; at 50.0 µM 99.3% | [5]; [8] 98% | [5]; at 50.0 µM 98.8% | [3]; [8] 98% | [3]; at 50.0 µM 99% | [4]; [8] 97% | [4]; at 50.0 µM 99% | [6]; [8] 95% | [6]; at 50.0 µM 99%

N=C(N)c1ccc(Nc2ccc(-c3cc4ccc(C(=N)N)cc4[nH]3)cc2)cc1
active: [1]; [7] 99% | [1]; [8] 98% | [1]; at 50.0 µM 98.5% | [2]; [7] 99% | [2]; [8] 99% | [2]; at 50.0 µM 98.8% | [5]; [7] 99% | [5]; [8] 99% | [5]; at 50.0 µM 98.8% | [3]; [7] 99% | [3]; [8] 98% | [3]; at 50.0 µM 98.3% | [6]; [7] 99% | [6]; [8] 98% | [6]; at 50.0 µM 98.5%

CC(C)C(NC(=O)/C=C\c1ccccc1)C(=O)O (stereo not given)
active: [1]; at 50.0 µM 88.4% | [2]; at 50.0 µM 94.2% | [3]; at 50.0 µM 95.3% | [4]; at 50.0 µM 71.7% | [6]; at 50.0 µM 95.2%
inactive: [1]; [7] -2% | [1]; [8] 1% | [2]; [7] 1% | [2]; [8] -6% | [3]; [7] 7% | [3]; [8] -6% | [4]; [7] -3% | [4]; [8] -1% | [6]; [7] -2% | [6]; [8] 4%
